PubChem BioAssay AID1159580 (chemical genetic matrix, 2015)
Where “and” joins values, the source holds several entries; their conditions need not be identical. Equal values may be shown once. About 2,000 (36%) of roughly 5,500 compounds were called active. About 18% were inconclusive and are not listed. Cut-off read from the data, not from the text of the source: active = normalized growth mostly below about 0.91 (no sharp cut-off); inconclusive = no clear call, values can overlap the other calls; inactive = mostly above about 0.92. This is one part of the list.

Assay: chemical genetic growth profiling, strain panel (AID 1159580);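 note: tested at 20 µM; growth read once vehicle control cultures reached saturation at 30 °C; 1 = growth at the plate median or of vehicle wells; lower values mean less growth of the strain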
Conditions: S. cerevisiae deletion strains, growth OD
[1] = locus YAR019C, strain CDC15, stronger effect = lower value
[2] = locus YBL105C, strain PKC1, stronger effect = lower value
[3] = locus YBR135W, strain CKS1, stronger effect = lower value
[4] = locus YBR136W, strain MEC1, stronger effect = lower value
[5] = locus YBR160W, strain CDC28, stronger effect = lower value
[6] = locus YDL017W, strain CDC7, stronger effect = lower value
[7] = locus YDL028C, strain MPS1, stronger effect = lower value
[8] = locus YDL101C, strain DUN1, stronger effect = lower value
[9] = locus YDL108W, strain KIN28, stronger effect = lower value
[10] = locus YDL132W, strain cdc53, stronger effect = lower value
[11] = locus YDL214C, strain PRR2, stronger effect = lower value
[12] = locus YDR052C, strain DBF4, stronger effect = lower value
[13] = locus YDR054C, strain cdc34, stronger effect = lower value
[14] = locus YDR226W, strain ADK1, stronger effect = lower value
[15] = locus YDR477W, strain SNF1, stronger effect = lower value
[16] = locus YER123W, strain YCK3, stronger effect = lower value
[17] = locus YER133W, strain GLC7, stronger effect = lower value
[18] = locus YFL009W, strain cdc4, stronger effect = lower value
[19] = locus YFL029C, strain CAK1, stronger effect = lower value
[20] = locus YFR003C, strain YPI1, stronger effect = lower value
[21] = locus YFR019W, strain FAB1, stronger effect = lower value
[22] = locus YFR028C, strain CDC14, stronger effect = lower value
[23] = locus YGR040W, strain KSS1, stronger effect = lower value
[24] = locus YGR052W, strain FMP48, stronger effect = lower value
[25] = locus YGR092W, strain DBF2, stronger effect = lower value
[26] = locus YHR030C, strain SLT2, stronger effect = lower value
[27] = locus YHR079C, strain IRE1, stronger effect = lower value
[28] = locus YHR082C, strain KSP1, stronger effect = lower value
[29] = locus YHR205W, strain SCH9, stronger effect = lower value
[30] = locus YIL147C, strain SLN1, stronger effect = lower value
[31] = locus YJL095W, strain BCK1, stronger effect = lower value
[32] = locus YJL128C, strain PBS2, stronger effect = lower value
[33] = locus YJL157C, strain FAR1, stronger effect = lower value
[34] = locus YJR016C, strain ILV3, stronger effect = lower value
[35] = locus YJR066W, strain TOR1 (second series), stronger effect = lower value
[36] = locus YJR066W, strain TOR1, stronger effect = lower value
[37] = locus YKL048C, strain ELM1, stronger effect = lower value
[38] = locus YKL067W, strain YNK1, stronger effect = lower value
[39] = locus YKL101W, strain HSL1, stronger effect = lower value
[40] = locus YKL193C, strain SDS22, stronger effect = lower value
[41] = locus YKL203C, strain TOR2, stronger effect = lower value
[42] = locus YLR113W, strain HOG1, stronger effect = lower value
[43] = locus YLR133W, strain CKI1, stronger effect = lower value
[44] = locus YLR403W, strain SFP1, stronger effect = lower value
[45] = locus YML070W, strain DAK1, stronger effect = lower value
[46] = locus YMR001C, strain CDC5, stronger effect = lower value
[47] = locus YMR205C, strain PFK2 (second series), stronger effect = lower value
[48] = locus YMR277W, strain FCP1, stronger effect = lower value
[49] = locus YNL006W, strain LST8, stronger effect = lower value
[50] = locus YNL020C, strain ARK1, stronger effect = lower value
[51] = locus YNL161W, strain CBK1, stronger effect = lower value
[52] = locus YNL183C, strain NPR1, stronger effect = lower value
[53] = locus YNL207W, strain RIO2, stronger effect = lower value
[54] = locus YNL222W, strain SSU72, stronger effect = lower value
[55] = locus YNL307C, strain MCK1 (second series), stronger effect = lower value
[56] = locus YOL078W, strain AVO1, stronger effect = lower value
[57] = locus YOL136C, strain PFK27, stronger effect = lower value
[58] = locus YOR061W, strain CKA2, stronger effect = lower value
[59] = locus YOR119C, strain RIO1, stronger effect = lower value
[60] = locus YOR231W, strain MKK1, stronger effect = lower value
[61] = locus YOR329C, strain SCD5, stronger effect = lower value
[62] = locus YPL031C, strain PHO85, stronger effect = lower value
[63] = locus YPL153C, strain RAD53, stronger effect = lower value
[64] = locus YPL209C, strain IPL1, stronger effect = lower value
[65] = locus YPL256C, strain CLN2, stronger effect = lower value
[66] = locus YPR025C, strain CCL1, stronger effect = lower value
[67] = locus YPR106W, strain ISR1, stronger effect = lower value
[68] = locus YPR111W, strain DBF20, stronger effect = lower value
[69] = strain NNK1, stronger effect = lower value
[70] = strain TSCII, stronger effect = lower value
[71] = locus YDR150W, strain NUM1, stronger effect = lower value
[72] = locus YGR078C, strain PAC10, stronger effect = lower value
[73] = locus YJR075W, strain HOC1, stronger effect = lower value
[74] = locus YMR263W, strain SAP30, stronger effect = lower value
[75] = locus YNL153C, strain GIM3, stronger effect = lower value
[76] = locus YPL055C, strain LGE1, stronger effect = lower value

Measured: normalized growth

Oc1ccc(N=Nc2ccccn2)c(O)c1
active: [1] 0.0954 | [2] 0.0926 | [3] 0.0984 | [4] 0.0929 | [5] 0.0967 | [6] 0.0946 | [7] 0.0969 | [8] 0.103 | [9] 0.0995 | [10] 0.0971 | [11] 0.0962 | [12] 0.0928 | [13] 0.0989 | [14] 0.0953 | [15] 0.102 | [16] 0.108 | [17] 0.103 | [18] 0.0975 | [19] 0.0955 | [20] 0.0966 | [21] 0.0923 | [22] 0.0968 | [23] 0.0983 | [24] 0.121 | [25] 0.0944 | [26] 0.116 | [27] 0.12 | [28] 0.125 | [29] 0.00344 | [30] 0.0967 | [31] 0.104 | [32] 0.102 | [33] 0.0922 | [34] 0.0883 | [35] 0.0985 | [36] 0.114 | [37] 0.113 | [38] 0.101 | [39] 0.0988 | [40] 0.0969 | [41] 0.102 | [42] 0.153 | [43] 0.0924 | [44] 0.00522 | [45] 0.103 | [46] 0.095 | [47] 0.0981 | [48] 0.0981 | [49] 0.1 | [50] 0.0963 | [51] 0.0956 | [52] 0.123 | [53] 0.0923 | [54] 0.0956 | [55] 0.0988 | [56] 0.0959 | [57] 0.0997 | [58] 0.097 | [59] 0.108 | [60] 0.118 | [61] 0.0939 | [62] 0.101 | [63] 0.1 | locus YPL204W, strain HRR25, stronger effect = lower value 0.102 | [64] 0.0941 | [65] 0.155 | [66] 0.0983 | [67] 0.0922 | [68] 0.103 | [69] 0.0965 | [70] 0.0967

COc1ccc(CCN(C)CCc2ccc(OC)c(OC)c2)cc1OC
inactive: locus YAL040C, strain CLN3, stronger effect = lower value 1.08 | locus YCL061C, strain MRC1 (second series), stronger effect = lower value 0.998 | [71] 1.01 | locus YDR363W, strain ESC2, stronger effect = lower value 1.01 | locus YER002W, strain NOP16, stronger effect = lower value 1.01 | [72] 0.992 | [73] 0.983 | [74] 0.999 | locus YMR307W, strain GAS1, stronger effect = lower value 0.998 | [75] 1.03 | locus YNL175C, strain NOP13, stronger effect = lower value 1.02 | locus YNL197C, strain WHI3, stronger effect = lower value 1.01 | locus YNL224C, strain SQS1, stronger effect = lower value 1.01 | locus YOR083W, strain WHI5 (second series), stronger effect = lower value 1.02 | [76] 0.985

COc1cc(CC/C(C)=N/O)ccc1OCc1ccc(Cl)cc1Cl
inactive: [1] 0.977 | [2] 0.972 | [3] 0.978 | [4] 0.977 | [5] 0.981 | locus YBR229C, strain ROT2, stronger effect = lower value 0.934 | locus YCL061C, strain MRC1, stronger effect = lower value 0.931 | [6] 0.979 | [7] 0.978 | [8] 0.992 and 0.922 | [9] 0.978 | [10] 0.982 | locus YDL134C, strain PPH21, stronger effect = lower value 0.925 | [11] 0.944 | [12] 0.989 | [13] 0.998 | [71] 0.911 | [14] 1 | [15] 0.952 | locus YEL061C, strain CIN8, stronger effect = lower value 0.929 | [16] 0.939 | [17] 0.937 | [18] 0.968 | [19] 0.98 | [20] 0.976 | [21] 0.953 | [22] 0.984 | [23] 0.948 | [24] 0.973 | [25] 0.952 | [27] 0.885 | [28] 1.02 | locus YHR087W, strain rtc3, stronger effect = lower value 0.935 | [29] 0.939 | [30] 0.982 | [31] 0.938 | [32] 0.932 | [33] 0.918 | [34] 0.978 | [35] 0.913 | [36] 1.01 | [37] 0.986 | [38] 0.942 | [39] 0.949 | [40] 0.979 | [41] 0.972 | locus YLR058C, strain SHM2 (second series), stronger effect = lower value 0.976 | [42] 0.881 | [43] 0.944 | [44] 0.942 | [45] 0.936 | [46] 0.971 | [47] 0.965 | locus YMR219W, strain ESC1, stronger effect = lower value 0.998 | [74] 0.912 | [48] 0.979 | [49] 0.974 | [50] 0.935 | [75] 0.94 | [51] 0.976 | [52] 0.978 | [53] 0.979 | [54] 0.98 | [55] 0.932 | locus YNL322C, strain KRE1, stronger effect = lower value 0.98 | [56] 0.983 | [57] 0.921 | [58] 0.966 | [59] 1.02 | [60] 0.929 | [61] 0.976 | [62] 0.94 | [63] 0.95 | [64] 0.976 | [66] 0.979 | [67] 0.976 | [68] 0.993 | [69] 0.976 | [70] 0.973
active: locus YAL013W, strain DEP1, stronger effect = lower value 0.908 | [72] 0.92 | [26] 0.242 and 0.801 | locus YJR043C, strain POL32, stronger effect = lower value 0.91 | [73] 0.879 | locus YKL190W, strain CNB1, stronger effect = lower value 0.762 | locus YLR039C, strain RIC1, stronger effect = lower value 0.694 | locus YLR085C, strain ARP6, stronger effect = lower value 0.307 | locus YLR262C, strain YPT6, stronger effect = lower value 0.803 | locus YML094W, strain GIM5, stronger effect = lower value 0.865 | locus YNL298W, strain CLA4 (second series), stronger effect = lower value 0.784 | locus YNR030W, strain Alg12, stronger effect = lower value 0.803 | locus YOL006C, strain TOP1, stronger effect = lower value 0.579 | [76] 0.727 | locus YPL241C, strain CIN2, stronger effect = lower value 0.822 | [65] 0.863 | locus YPR135W, strain CTF4, stronger effect = lower value 0.388
